Binding signal data for one sequence are collected here from article PMC7862700, “An all-to-all approach to the identification of sequence-specific readers for epigenetic DNA modifications on cytosine”.

Holding throughout (test): DAPPL (digital affinity profiling via proximity ligation, sequencing); 10 mM Tris-HCl pH 7.5, 50 mM NaCl, 1 mM DTT, 4% glycerol, room temperature, 30 min; GST-TFs on glutathione beads, 16-mer random dsDNA library, 0.1% formaldehyde crosslink after washing; high values mean tight binding
Assay [1] concerns the target T1, FEV (Homo sapiens, UniProt Q99581 1-238).
T1 sequence: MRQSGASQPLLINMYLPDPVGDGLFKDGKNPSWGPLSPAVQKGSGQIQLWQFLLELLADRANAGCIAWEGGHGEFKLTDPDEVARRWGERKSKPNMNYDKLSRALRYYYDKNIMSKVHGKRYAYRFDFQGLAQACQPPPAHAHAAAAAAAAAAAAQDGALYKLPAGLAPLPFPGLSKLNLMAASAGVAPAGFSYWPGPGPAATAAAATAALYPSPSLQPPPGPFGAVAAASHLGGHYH
To be noted: protein: recombinant; tags: N-terminal GST; dsDNA, one strand shown. Summed up:
(§1)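 Binding signal is each hexamer's read frequency for a factor divided by its frequency in the tag-only sample. The factors were GST-fused human transcription factors from yeast, captured on glutathione beads, DNA-barcoded and pooled with that sample. Pools were incubated with 200 nmole of a random double-stranded 16-mer DNA library in Tris/NaCl/DTT/glycerol buffer at room temperature for 30 min, then washed, crosslinked with 0.1% formaldehyde, proximity-ligated with BsaI/T4 ligase (1 h, 37 °C), PCR-amplified and sequenced on an Illumina NextSeq500.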

Assay [2] deals with ETV5 (Homo sapiens, UniProt P41161 1-510). To be noted: protein: recombinant; tags: N-terminal GST; dsDNA, one strand shown. Summed up: as §1
Chain of ETV5 (P41161 whole entry): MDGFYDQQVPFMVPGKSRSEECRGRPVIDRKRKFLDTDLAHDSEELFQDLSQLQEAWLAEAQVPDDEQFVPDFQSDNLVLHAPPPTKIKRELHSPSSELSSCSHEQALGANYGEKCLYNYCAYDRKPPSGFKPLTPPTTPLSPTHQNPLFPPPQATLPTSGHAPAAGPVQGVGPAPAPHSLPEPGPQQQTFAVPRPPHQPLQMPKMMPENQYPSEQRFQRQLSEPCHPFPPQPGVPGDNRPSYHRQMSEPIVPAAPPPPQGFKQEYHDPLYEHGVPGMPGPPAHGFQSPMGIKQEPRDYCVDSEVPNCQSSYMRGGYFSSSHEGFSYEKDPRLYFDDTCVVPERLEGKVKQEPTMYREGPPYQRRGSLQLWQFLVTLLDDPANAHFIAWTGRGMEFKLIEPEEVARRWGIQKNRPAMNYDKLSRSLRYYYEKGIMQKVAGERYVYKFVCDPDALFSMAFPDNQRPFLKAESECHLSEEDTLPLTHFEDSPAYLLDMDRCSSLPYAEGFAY
In assay [3] the target is HSF1 (Homo sapiens, UniProt Q00613 1-529). To be noted: protein: recombinant; tags: N-terminal GST; chain copies: 3; dsDNA, one strand shown. Summed up: as §1
Chain of HSF1 (Q00613 whole entry): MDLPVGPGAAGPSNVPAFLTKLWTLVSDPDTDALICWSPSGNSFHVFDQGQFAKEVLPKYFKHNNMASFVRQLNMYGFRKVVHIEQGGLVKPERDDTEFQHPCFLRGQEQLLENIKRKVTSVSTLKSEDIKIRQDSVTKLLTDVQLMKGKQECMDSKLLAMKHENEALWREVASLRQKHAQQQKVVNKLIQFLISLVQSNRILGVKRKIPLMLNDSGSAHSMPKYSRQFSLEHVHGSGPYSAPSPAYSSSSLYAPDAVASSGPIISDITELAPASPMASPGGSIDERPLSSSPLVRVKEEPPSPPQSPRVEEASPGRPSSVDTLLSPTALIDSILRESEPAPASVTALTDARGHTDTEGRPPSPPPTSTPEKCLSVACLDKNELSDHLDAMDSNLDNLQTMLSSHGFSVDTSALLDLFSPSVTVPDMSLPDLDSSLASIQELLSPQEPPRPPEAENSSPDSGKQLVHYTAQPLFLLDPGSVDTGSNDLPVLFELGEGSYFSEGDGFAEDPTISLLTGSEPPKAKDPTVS
Assay [4] has as its target T2, SPIC (Homo sapiens, UniProt Q8N5J4 1-248).
T2 sequence: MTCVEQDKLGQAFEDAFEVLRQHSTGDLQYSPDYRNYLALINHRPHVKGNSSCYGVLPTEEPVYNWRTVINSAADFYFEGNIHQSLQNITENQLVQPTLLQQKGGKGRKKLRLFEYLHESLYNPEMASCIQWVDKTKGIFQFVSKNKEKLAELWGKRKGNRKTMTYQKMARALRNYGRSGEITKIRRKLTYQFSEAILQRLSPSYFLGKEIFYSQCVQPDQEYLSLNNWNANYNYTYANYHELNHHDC
The following applies: protein: recombinant; tags: N-terminal GST; dsDNA, one strand shown. Summed up: as §1

Assay [5] addresses ELF4 (Homo sapiens, UniProt Q99607 1-663). The following applies: protein: recombinant; tags: N-terminal GST; dsDNA, one strand shown. Summed up:
as §1

Assay [6] has as its target T3, ELK4 (Homo sapiens, UniProt P28324-2 1-405).
T3 sequence: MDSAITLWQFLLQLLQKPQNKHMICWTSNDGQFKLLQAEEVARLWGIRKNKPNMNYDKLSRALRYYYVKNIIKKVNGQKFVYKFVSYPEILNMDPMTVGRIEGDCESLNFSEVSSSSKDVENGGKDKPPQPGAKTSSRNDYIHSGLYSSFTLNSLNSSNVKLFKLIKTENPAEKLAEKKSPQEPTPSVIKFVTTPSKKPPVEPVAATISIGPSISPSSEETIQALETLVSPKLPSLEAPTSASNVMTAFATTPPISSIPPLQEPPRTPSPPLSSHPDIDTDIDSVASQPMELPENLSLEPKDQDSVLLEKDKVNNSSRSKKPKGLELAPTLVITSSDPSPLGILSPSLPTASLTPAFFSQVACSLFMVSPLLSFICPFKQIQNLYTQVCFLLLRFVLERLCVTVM
The following applies: protein: recombinant; tags: N-terminal GST; dsDNA, one strand shown. Summed up: as §1

The target in assay [7] is T4, ETV2 (Homo sapiens, UniProt O00321 1-342).
T4 sequence: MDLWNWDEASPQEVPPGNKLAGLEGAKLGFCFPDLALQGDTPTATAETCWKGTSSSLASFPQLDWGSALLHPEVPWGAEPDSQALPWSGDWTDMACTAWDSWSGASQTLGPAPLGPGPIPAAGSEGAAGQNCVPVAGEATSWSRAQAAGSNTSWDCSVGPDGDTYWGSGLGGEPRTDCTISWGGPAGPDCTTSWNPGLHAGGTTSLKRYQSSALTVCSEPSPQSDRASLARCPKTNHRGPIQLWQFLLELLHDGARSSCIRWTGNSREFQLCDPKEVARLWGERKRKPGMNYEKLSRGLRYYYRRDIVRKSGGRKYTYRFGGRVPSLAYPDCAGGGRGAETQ
To be noted: protein: recombinant; tags: N-terminal GST; dsDNA, one strand shown. Summed up: as §1

Assay [8] deals with T5, ELF3 (Homo sapiens, UniProt P78545 1-371).
T5 sequence: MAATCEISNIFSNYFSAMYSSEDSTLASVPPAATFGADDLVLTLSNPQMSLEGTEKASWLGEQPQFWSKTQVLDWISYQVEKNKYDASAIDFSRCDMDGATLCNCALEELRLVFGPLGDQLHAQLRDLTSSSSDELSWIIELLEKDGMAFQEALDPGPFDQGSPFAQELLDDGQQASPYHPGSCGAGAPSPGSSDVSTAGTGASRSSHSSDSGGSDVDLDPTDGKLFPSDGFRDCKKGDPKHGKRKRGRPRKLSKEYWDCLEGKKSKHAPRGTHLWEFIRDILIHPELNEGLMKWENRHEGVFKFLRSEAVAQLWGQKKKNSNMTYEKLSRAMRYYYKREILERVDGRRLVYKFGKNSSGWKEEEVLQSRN
The following applies: protein: recombinant; tags: N-terminal GST; dsDNA, one strand shown. Summed up: as §1

For assay [9], the target named is CRX (Homo sapiens, UniProt O43186 1-299). The following applies: protein: recombinant; tags: N-terminal GST; dsDNA, one strand shown. Summed up:
as §1

The target of assay [10] is ETV1 (Homo sapiens, UniProt P50549 1-477). To be noted: protein: recombinant; tags: N-terminal GST; dsDNA, one strand shown. Summed up: as §1
Chain of ETV1 (P50549 whole entry): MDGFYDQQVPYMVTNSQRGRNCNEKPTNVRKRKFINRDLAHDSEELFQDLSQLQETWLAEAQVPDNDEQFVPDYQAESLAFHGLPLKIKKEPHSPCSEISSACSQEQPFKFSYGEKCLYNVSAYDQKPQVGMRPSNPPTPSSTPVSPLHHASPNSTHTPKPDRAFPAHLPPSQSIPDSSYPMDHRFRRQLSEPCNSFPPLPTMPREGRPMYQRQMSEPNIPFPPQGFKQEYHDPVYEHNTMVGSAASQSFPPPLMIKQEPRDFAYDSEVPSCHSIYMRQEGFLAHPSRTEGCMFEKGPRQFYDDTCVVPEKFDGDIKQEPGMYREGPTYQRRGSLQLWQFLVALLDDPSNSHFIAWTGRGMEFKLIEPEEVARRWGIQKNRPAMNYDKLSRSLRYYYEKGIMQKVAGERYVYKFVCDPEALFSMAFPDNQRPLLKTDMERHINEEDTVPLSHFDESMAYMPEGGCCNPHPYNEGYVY
Assay [11] has as its target T6, ERF (Homo sapiens, UniProt P50548 1-548).
T6 sequence: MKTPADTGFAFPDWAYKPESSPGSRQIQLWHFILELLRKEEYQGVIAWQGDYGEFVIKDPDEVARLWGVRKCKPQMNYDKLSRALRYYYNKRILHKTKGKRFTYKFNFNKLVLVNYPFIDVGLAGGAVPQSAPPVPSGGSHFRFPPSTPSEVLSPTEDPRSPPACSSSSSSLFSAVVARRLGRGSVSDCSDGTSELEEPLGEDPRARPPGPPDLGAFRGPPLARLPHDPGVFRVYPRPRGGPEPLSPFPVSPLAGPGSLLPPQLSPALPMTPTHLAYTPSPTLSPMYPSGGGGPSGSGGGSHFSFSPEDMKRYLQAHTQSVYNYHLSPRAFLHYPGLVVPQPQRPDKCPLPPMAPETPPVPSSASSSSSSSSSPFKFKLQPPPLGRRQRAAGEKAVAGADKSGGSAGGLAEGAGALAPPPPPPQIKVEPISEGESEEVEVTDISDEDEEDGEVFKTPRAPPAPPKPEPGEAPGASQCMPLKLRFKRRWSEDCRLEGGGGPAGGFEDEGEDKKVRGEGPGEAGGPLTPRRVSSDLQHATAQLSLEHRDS
To be noted: protein: recombinant; tags: N-terminal GST; dsDNA, one strand shown. Summed up:
as §1

Assay [12] deals with T7, ETV3L (Homo sapiens, UniProt Q6ZN32 1-361).
T7 sequence: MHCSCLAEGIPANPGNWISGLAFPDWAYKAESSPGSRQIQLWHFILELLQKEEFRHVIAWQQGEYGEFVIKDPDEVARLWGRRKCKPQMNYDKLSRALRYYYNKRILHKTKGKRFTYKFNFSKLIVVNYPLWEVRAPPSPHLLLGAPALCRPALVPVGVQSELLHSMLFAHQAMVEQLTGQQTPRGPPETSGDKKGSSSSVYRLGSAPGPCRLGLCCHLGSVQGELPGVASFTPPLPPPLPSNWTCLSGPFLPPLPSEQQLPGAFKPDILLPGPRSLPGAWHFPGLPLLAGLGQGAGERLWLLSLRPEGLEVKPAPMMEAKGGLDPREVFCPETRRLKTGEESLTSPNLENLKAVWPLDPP
The following applies: protein: recombinant; tags: N-terminal GST; dsDNA, one strand shown. Summed up: as §1

Assay [13] deals with T8, ETS2 (Homo sapiens, UniProt P15036 1-469).
T8 sequence: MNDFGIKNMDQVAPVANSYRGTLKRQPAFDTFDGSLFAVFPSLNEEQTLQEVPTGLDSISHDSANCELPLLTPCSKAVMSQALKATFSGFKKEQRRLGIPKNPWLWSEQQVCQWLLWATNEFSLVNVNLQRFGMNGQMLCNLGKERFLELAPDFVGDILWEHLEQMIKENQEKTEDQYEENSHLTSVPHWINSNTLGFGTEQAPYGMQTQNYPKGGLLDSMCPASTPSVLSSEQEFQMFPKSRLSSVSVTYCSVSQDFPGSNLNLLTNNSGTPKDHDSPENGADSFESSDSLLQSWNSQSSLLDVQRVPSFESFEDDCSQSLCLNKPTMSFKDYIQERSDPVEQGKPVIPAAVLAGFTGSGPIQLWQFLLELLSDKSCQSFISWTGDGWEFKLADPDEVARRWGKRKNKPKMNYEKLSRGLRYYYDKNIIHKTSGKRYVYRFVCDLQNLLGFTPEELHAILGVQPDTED
To be noted: protein: recombinant; tags: N-terminal GST; dsDNA, one strand shown. Summed up:
as §1

Assay [14] concerns the target T9, SPDEF (Homo sapiens, UniProt O95238 1-335).
T9 sequence: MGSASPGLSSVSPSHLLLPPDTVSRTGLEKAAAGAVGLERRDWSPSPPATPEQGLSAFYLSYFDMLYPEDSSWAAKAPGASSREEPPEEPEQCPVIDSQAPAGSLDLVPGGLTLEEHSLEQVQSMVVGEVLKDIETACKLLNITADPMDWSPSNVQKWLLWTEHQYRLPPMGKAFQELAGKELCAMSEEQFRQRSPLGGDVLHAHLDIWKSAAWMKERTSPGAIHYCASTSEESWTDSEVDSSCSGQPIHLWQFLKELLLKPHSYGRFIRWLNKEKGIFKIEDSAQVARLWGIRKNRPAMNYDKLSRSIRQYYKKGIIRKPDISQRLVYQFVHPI
The following applies: protein: recombinant; tags: N-terminal GST; dsDNA, one strand shown. Summed up:
as §1

Assay [15] has as its target T10, ETV7 (Homo sapiens, UniProt Q9Y603 1-341).
T10 sequence: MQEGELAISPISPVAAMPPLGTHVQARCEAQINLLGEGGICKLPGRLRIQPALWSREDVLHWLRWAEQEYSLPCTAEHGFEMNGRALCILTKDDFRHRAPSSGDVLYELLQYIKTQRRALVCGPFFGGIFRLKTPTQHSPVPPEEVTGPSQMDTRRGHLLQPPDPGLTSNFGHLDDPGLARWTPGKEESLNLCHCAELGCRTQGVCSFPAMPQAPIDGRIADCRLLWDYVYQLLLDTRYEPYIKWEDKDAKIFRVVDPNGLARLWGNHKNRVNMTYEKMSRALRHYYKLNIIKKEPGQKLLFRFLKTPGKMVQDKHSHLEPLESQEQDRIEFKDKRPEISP
The following applies: protein: recombinant; tags: N-terminal GST; dsDNA, one strand shown. Summed up:
as §1

For assay [16], the target named is T11, ELF5 (Homo sapiens, UniProt Q9UKW6-2 1-255).
T11 sequence: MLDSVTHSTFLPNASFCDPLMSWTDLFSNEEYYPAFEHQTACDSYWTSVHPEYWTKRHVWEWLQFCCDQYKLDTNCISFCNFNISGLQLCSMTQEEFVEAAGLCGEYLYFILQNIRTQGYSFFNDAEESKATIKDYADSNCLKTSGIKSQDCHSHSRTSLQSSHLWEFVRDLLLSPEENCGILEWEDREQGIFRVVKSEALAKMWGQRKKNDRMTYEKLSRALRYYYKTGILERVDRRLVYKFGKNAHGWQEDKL
To be noted: protein: recombinant; tags: N-terminal GST; dsDNA, one strand shown. Summed up:
as §1

The target of assay [17] is T12, ETV3 (Homo sapiens, UniProt P41162-2 1-143).
T12 sequence: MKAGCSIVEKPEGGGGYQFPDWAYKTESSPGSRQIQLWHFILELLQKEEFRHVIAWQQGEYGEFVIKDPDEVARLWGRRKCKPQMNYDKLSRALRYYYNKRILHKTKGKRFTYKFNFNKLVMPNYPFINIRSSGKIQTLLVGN
The following applies: protein: recombinant; tags: N-terminal GST; dsDNA, one strand shown. Summed up:
as §1

Assay [18] has as its target ETV6 (Homo sapiens, UniProt P41212 1-452). To be noted: protein: recombinant; tags: N-terminal GST; dsDNA, one strand shown. Summed up: as §1

Chain of ELF4 (Q99607 whole entry): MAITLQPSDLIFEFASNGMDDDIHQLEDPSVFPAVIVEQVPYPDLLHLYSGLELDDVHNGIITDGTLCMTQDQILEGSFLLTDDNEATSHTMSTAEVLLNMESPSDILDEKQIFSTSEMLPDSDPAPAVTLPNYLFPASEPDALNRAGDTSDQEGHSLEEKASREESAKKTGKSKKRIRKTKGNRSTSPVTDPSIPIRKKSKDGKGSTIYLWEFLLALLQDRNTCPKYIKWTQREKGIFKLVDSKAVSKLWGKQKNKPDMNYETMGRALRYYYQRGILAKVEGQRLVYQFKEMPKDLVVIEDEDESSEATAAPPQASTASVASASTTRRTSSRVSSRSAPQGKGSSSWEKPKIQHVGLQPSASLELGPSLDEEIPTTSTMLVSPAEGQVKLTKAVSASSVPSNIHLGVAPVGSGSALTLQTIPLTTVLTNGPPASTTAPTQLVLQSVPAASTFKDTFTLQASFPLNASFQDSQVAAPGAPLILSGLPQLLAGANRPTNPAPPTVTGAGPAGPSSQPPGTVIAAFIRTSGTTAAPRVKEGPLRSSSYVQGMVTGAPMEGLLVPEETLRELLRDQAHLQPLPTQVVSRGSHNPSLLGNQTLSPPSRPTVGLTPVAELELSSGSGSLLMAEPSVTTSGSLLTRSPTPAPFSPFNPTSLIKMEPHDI
Chain of ETV6 (P41212 whole entry): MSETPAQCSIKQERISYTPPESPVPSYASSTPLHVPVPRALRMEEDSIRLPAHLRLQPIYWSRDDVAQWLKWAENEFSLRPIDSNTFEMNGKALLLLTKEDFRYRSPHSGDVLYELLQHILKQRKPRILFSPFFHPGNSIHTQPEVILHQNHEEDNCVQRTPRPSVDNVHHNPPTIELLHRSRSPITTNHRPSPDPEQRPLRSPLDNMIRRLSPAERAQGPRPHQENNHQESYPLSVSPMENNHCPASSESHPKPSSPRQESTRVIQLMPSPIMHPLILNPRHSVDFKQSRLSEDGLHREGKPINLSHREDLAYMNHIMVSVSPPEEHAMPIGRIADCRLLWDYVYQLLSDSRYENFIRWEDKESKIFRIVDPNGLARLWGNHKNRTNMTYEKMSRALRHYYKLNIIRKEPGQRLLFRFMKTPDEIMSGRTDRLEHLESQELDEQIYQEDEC
Chain of CRX (O43186 whole entry): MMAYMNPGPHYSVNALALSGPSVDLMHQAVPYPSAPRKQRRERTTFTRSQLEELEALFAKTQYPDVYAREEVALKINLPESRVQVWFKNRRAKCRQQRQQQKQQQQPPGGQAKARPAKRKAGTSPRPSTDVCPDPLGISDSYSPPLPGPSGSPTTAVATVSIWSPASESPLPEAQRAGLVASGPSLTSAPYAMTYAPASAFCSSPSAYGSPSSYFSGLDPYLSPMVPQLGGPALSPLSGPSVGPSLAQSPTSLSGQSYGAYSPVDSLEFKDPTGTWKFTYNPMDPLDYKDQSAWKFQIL

In the case of TTGGCA, the binding signal in assay [1] is 1.13 fold enrichment (6-mer frequency, TF over GST control); in assay [2], 1.07 fold enrichment (6-mer frequency, TF over GST control); in assay [3], 1.04 fold enrichment (6-mer frequency, TF over GST control); in assay [4], 1.17 fold enrichment (6-mer frequency, TF over GST control); in assay [5] it was 1.16 fold enrichment (6-mer frequency, TF over GST control); in [6] it was 1.34 fold enrichment (6-mer frequency, TF over GST control). The binding signal is 1.25 fold enrichment (6-mer frequency, TF over GST control) in [7]; 1.07 fold enrichment (6-mer frequency, TF over GST control) in assay [8]; 1.12 fold enrichment (6-mer frequency, TF over GST control) in assay [9]; 1.18 fold enrichment (6-mer frequency, TF over GST control) in assay [10]; 1.19 fold enrichment (6-mer frequency, TF over GST control) in assay [11]; 1.14 fold enrichment (6-mer frequency, TF over GST control) in [12]. Moreover, the binding signal in assay [13] is 1.13 fold enrichment (6-mer frequency, TF over GST control); in assay [14] it was 1.12 fold enrichment (6-mer frequency, TF over GST control); in assay [15] it was 1.09 fold enrichment (6-mer frequency, TF over GST control); in assay [16], 1.01 fold enrichment (6-mer frequency, TF over GST control); in assay [17], 1.17 fold enrichment (6-mer frequency, TF over GST control); in [18], 1.19 fold enrichment (6-mer frequency, TF over GST control).
